Assay results published in PubChem BioAssay AID1159580 (chemical genetic matrix, 2015).
Values joined by “and” are separate entries in the source; they are usually repeats but may differ in a detail not shown here. Equal entries are not always repeated. About 2,000 (36%) of roughly 5,500 compounds were called active. Another 18% or so got no clear call; they are omitted. Cut-off read from the data, not from the text of the source: active = normalized growth mostly below about 0.91 (no sharp cut-off); inconclusive = no clear call, values can overlap the other calls; inactive = mostly above about 0.92. The list shows a part of the results.

Test: chemical genetic growth profiling, strain panel (AID 1159580);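 note: tested at 20 µM; growth read once vehicle control cultures reached saturation at 30 °C; 1 = growth at the plate median or of vehicle wells; lower values mean less growth of the strain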
Details: S. cerevisiae deletion strains, growth OD

Measured: normalized growth

C[C@@H]1C[C@@H]([C@H](O)CC2CC(=O)NC(=O)C2)C(=O)[C@@H](C)C1
active: locus YAL013W, strain DEP1, stronger effect = lower value 0.0595 | locus YAL021C, strain ccr4, stronger effect = lower value 0.0677 | locus YAL026C, strain drs2, stronger effect = lower value 0.0607 | locus YAL030W, strain snc1, stronger effect = lower value 0.0538 | locus YBL061C, strain skt5, stronger effect = lower value 0.0591 | locus YBR009C, strain hhf1, stronger effect = lower value 0.0595 | locus YBR021W, strain FUR4, stronger effect = lower value 0.0961 | locus YBR023C, strain chs3, stronger effect = lower value 0.0612 | locus YBR171W, strain sec66, stronger effect = lower value 0.075 | locus YBR229C, strain ROT2, stronger effect = lower value 0.031 | locus YBR231C, strain swc5, stronger effect = lower value 0.0623 | locus YBR279W, strain paf1, stronger effect = lower value 0.0578 | locus YCL011C, strain gbp2, stronger effect = lower value 0.0569 | locus YCL016C, strain dcc1, stronger effect = lower value 0.0627 | locus YCL029C, strain bik1, stronger effect = lower value 0.0585 | locus YCL069W, strain vba3, stronger effect = lower value 0.058 | locus YCR088W, strain abp1, stronger effect = lower value 0.0589 | locus YDL005C, strain med2, stronger effect = lower value 0.0714 | locus YDL035C, strain GPR1, stronger effect = lower value 0.0555 | locus YDL040C, strain nat1, stronger effect = lower value 0.0555 | locus YDL074C, strain BRE1, stronger effect = lower value 0.0968 | locus YDL101C, strain DUN1, stronger effect = lower value 0.0509 | locus YDL134C, strain PPH21, stronger effect = lower value 0.0498 | locus YDL185W, strain tfp1, stronger effect = lower value 0.0581 | locus YDL192W, strain arf1, stronger effect = lower value 0.0598 | locus YDR001C, strain nth1, stronger effect = lower value 0.0564 | locus YDR069C, strain doa4, stronger effect = lower value 0.0601 | locus YDR101C, strain arx1, stronger effect = lower value 0.0579 | locus YDR137W, strain rgp1, stronger effect = lower value 0.0878 | locus YDR150W, strain NUM1, stronger effect = lower value 0.0592 | locus YDR159W, strain sac3, stronger effect = lower value 0.0889 | locus YDR162C, strain NBP2, stronger effect = lower value 0.0524 | locus YDR195W, strain ref2 0.129 | locus YDR297W, strain sur2, stronger effect = lower value 0.0532 | locus YDR318W, strain mcm21, stronger effect = lower value 0.0664 | locus YDR334W, strain swr1, stronger effect = lower value 0.0608 | locus YDR335W, strain msn5, stronger effect = lower value 0.059 | locus YDR388W, stronger effect = lower value 0.0549 | locus YDR392W, strain spt3, stronger effect = lower value 0.0763 | locus YDR502C, strain sam2, stronger effect = lower value 0.061 | locus YEL003W, strain gim4, stronger effect = lower value 0.0527 | locus YEL037C, strain rad23, stronger effect = lower value 0.0554 | locus YEL061C, strain CIN8 (second series), stronger effect = lower value 0.0592 | locus YEL061C, strain CIN8, stronger effect = lower value 0.0496 | locus YER015W, strain faa2, stronger effect = lower value 0.0595 | locus YER016W, strain bim1, stronger effect = lower value 0.0609 | locus YER110C, stronger effect = lower value 0.0708 | locus YER111C, strain swi4, stronger effect = lower value 0.0709 | locus YER155C, strain BEM2 (second series), stronger effect = lower value 0.0899 | locus YER155C, strain BEM2, stronger effect = lower value 0.0629 | locus YER167W, strain BCK2, stronger effect = lower value 0.0564 | locus YFR010W, strain ubp6, stronger effect = lower value 0.0674 | locus YGL078C, strain dbp3, stronger effect = lower value 0.0553 | locus YGL086W, strain mad1, stronger effect = lower value 0.0574 | locus YGL167C, strain pmr1, stronger effect = lower value 0.0714 | locus YGL173C, strain kem1, stronger effect = lower value 0.0657 | locus YGL227W, strain vid30, stronger effect = lower value 0.06 | locus YGL240W, strain doc1, stronger effect = lower value 0.0796 | locus YGL248W, strain PDE1, stronger effect = lower value 0.0442 | locus YGL253W, strain hxk2, stronger effect = lower value 0.0535 | locus YGR078C, strain PAC10, stronger effect = lower value 0.0533 | locus YGR135W, strain pre9, stronger effect = lower value 0.0644 | locus YGR229C, strain SMI1, stronger effect = lower value 0.0652 | locus YGR252W, strain gcn5, stronger effect = lower value 0.175 | locus YHR013C, strain ard1, stronger effect = lower value 0.0947 | locus YHR027C, strain rpn1, stronger effect = lower value 0.0594 | locus YHR030C, strain SLT2, stronger effect = lower value 0.0489 and 0.101 | locus YHR079C, strain IRE1 (second series), stronger effect = lower value 0.0562 | locus YHR079C, strain IRE1, stronger effect = lower value 0.107 | locus YHR094C, strain hxt1, stronger effect = lower value 0.0562 | locus YHR129C, strain ARP1, stronger effect = lower value 0.0564 | locus YHR142W, strain chs7, stronger effect = lower value 0.0716 | locus YHR200W, strain rpn10, stronger effect = lower value 0.0589 | locus YIL066C, strain RNR3, stronger effect = lower value 0.0491 | locus YIL073C, strain SPO22, stronger effect = lower value 0.114 | locus YIL125W, strain kgd1, stronger effect = lower value 0.0558 | locus YIR030C, strain dcg1, stronger effect = lower value 0.0576 | locus YJL092W, strain hpr5, stronger effect = lower value 0.0581 | locus YJL095W, strain BCK1 (second series), stronger effect = lower value 0.0549 | locus YJL095W, strain BCK1, stronger effect = lower value 0.0583 and 0.105 | locus YJL115W, strain asf1, stronger effect = lower value 0.0707 | locus YJL129C, strain trk1, stronger effect = lower value 0.0813 | locus YJL134W, strain LCB3, stronger effect = lower value 0.0474 | locus YJL154C, strain vps35, stronger effect = lower value 0.0577 | locus YJL164C, strain tpk1, stronger effect = lower value 0.0602 | locus YJL166W, strain qcr8, stronger effect = lower value 0.0579 | locus YJL168C, strain set2, stronger effect = lower value 0.0578 | locus YJL187C, strain SWE1 (second series), stronger effect = lower value 0.0445 | locus YJL187C, strain SWE1, stronger effect = lower value 0.0553 | locus YJR043C, strain POL32, stronger effect = lower value 0.0691 | locus YJR066W, strain TOR1, stronger effect = lower value 0.000656
